Screens as filed in PubChem.
D1 allo mod – D1 CRE-luciferase signal change, two-sided – cell-based, HEK293 D1, dopamine EC30, D1 allosteric modulator project, primary screen | actives 5.9% (n = 58,000) | dopamine EC30 potentiation; actives deviate in either direction | B-score at 10 µM | D(1A) dopamine receptor (Homo sapiens), P21728 | AID 641, 2007;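 active = luminescence count or its row- and column-corrected plate score outside the 99.7% band of the plate's sample wells, on either side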
Target sequence (P21728 whole entry, looked up): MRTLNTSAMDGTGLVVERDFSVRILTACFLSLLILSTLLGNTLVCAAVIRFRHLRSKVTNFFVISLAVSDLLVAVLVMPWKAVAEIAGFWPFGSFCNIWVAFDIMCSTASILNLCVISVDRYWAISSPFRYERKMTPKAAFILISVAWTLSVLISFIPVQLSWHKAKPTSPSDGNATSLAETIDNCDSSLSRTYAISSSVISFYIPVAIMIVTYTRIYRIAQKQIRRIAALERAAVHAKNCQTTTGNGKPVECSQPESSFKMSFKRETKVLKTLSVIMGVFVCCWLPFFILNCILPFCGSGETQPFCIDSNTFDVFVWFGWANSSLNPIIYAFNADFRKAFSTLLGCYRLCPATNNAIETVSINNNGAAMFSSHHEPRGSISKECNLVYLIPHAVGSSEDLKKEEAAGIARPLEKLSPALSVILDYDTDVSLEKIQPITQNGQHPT
EphB4 antag – EphB4-ephrin-B2 interaction antagonists, primary screen, biochemical, TNYL-RAW peptide probe, fluorescence polarization; Ephrin type-B receptor 4 (Homo sapiens), P54760; actives 0.15% (n = 97,000); EphB4 LBD / TNYL-RAW-Alexa532 peptide; AID 720, 2007; inhibition, % at 7 µM;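 active = inhibition above the screen-wide mean inhibition plus 3 SD, cut at about 15% in these data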;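 also: 0% = DMSO wells and 100% = excess unlabeled TNYL-RAW peptide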
hDAT+cocaine – changed hDAT dopamine uptake under cocaine IC80, either direction, primary screen, cocaine antagonist project, cell-based, LLC-PK1 hDAT, [14C]-dopamine uptake, MLSMR; Sodium-dependent dopamine transporter (Homo sapiens), Q01959; LLC-PK1 hDAT cells, [14C]-dopamine uptake with cocaine IC80; actives deviate in either direction; B-score at 10 µM; actives 1.3% (n = 110,000);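 active = Z score or B-score, a plate-position-corrected score, falls beyond the plate's 99.7% confidence bounds, in either direction; inactive = both scores lie inside the 99.7% bounds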;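 also: scored against the spread of the other compound wells on the same plate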
D1 mod confirm – D1 receptor positive allosteric modulators, retest, confirmation, cell-based, HEK293 D1, CRE-luciferase, duplicate. shares compounds with D1 allo mod. luminescence at 10 µM. actives 88% (n = 2,200). dopamine EC30 potentiation; active compounds read high;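 active = luminescence in either of two replicates above the same-plate mean plus 3 SD of the low-dose dopamine control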
D1 no dopamine – D1 receptor agonism without dopamine, confirmation, mechanism study for D1 allosteric modulator project, cell-based, HEK293 D1, CRE-luciferase, secondary assay 1 | shares compounds with D1 allo mod | luminescence, no dopamine; active compounds read high | luminescence at 10 µM | actives 0.8% (n = 1,900) | AID 646, 2007; in the data active = luminescence above about 3900
Isoprot counter – counter-screen for D1 modulators: isoproterenol response in HEK293 cells | calls only at 10 µM | HEK293 D1 CRE-luciferase, isoproterenol EC30 counter-screen | shares compounds with D1 allo mod | actives 63% (n = 2,200);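 active = luminescence in either replicate above plate mean of wells with a partly effective reference agonist dose plus 3 SD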;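 also: isoproterenol raises cAMP through native beta-adrenoceptor Gs so signal bypasses D1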
The depositor's hits bear a star. Many of the other results were omitted from the sample, so hits are more common in it than they were.

Results for CCOC(=O)C(NC(=O)c1ccccc1)(OCC1(CC)COC1)C(F)(F)F (stereo unspecified) ?
EphB4 antag: 4; hDAT+cocaine: -1.2

How did OC[C@H]1O[C@@H](n2cnc3c(Nc4ccccc4)ncnc32)[C@H](O)[C@@H]1O do in these assays?
D1 allo mod: 6.6*; hDAT+cocaine: 0.14; D1 mod confirm: 7048*; Isoprot counter: active

What do the screens show for `COc1ccc(OC)c(C2=NOC(C(=O)Nc3cccc(C(C)=O)c3)C2)c1` (stereo unspecified)?
D1 allo mod: 3.7*; EphB4 antag: 3; hDAT+cocaine: 0.29; D1 mod confirm: 9256*; D1 no dopamine: 1624; Isoprot counter: inactive

What do the screens show for `CCOC(=O)c1c(-c2cccs2)csc1NC(=O)CSc1ncn[nH]1`?
D1 allo mod: 3.3*; EphB4 antag: 0; hDAT+cocaine: -0.79; D1 mod confirm: 11080*; D1 no dopamine: 2064; Isoprot counter: inactive

How did Cc1ccccc1Cn1c(C(=O)OC(C)C)cc2c1ccn2C do in these assays?
EphB4 antag: 3; hDAT+cocaine: 0.24

Results for CSc1nnc(-c2sccc2OCc2ccc(C)cc2)n1C ?
EphB4 antag: 3; hDAT+cocaine: -0.0091

What do the screens show for `Cc1c(NC(=O)C2C3C=CC(C3)C2C(=O)O)c(=O)n(-c2ccccc2)n1C` (stereo unspecified)?
EphB4 antag: -3; hDAT+cocaine: -0.34

Results for O=C(NCc1ccccc1)C1=C[C@H](c2coc3ccccc3c2=O)C[C@H](OCCCCO)O1 ?
hDAT+cocaine: 1.3

Results for COc1ccc(CN2C(=O)c3cccnc3C2Nc2cc(Cl)ccc2OC)cc1 (stereo unspecified) ?
D1 allo mod: 12*; hDAT+cocaine: -2.2; D1 mod confirm: 26704*; D1 no dopamine: 1696; Isoprot counter: active

How did COc1ccc(Cn2nnc3c(=O)[nH]c(C4CCCN(C(=O)c5ccccc5)C4)nc32)cc1 (stereo unspecified) do in these assays?
D1 allo mod: 4.3*; hDAT+cocaine: 2.2; D1 mod confirm: 10456*; D1 no dopamine: 1612; Isoprot counter: inactive

Results for CSc1ccccc1C(=O)Nc1cccc(C(C)O)c1 (stereo unspecified) ?
D1 allo mod: -0.73; EphB4 antag: -4; hDAT+cocaine: -0.59

How did Cc1cccc(C)c1NC(=O)C(c1ccccc1)N1CCC1=O (stereo unspecified) do in these assays?
EphB4 antag: -2; hDAT+cocaine: 1.2

Results for C=C1CCN(CC(=O)OC)S(=O)(=O)c2ccccc21 ?
hDAT+cocaine: 0.11

Results for COc1cc2c(cc1OC)CN(C(=O)c1cccs1)CC2 ?
D1 allo mod: 5.1*; EphB4 antag: -6; hDAT+cocaine: 0.34; D1 mod confirm: 8784*; D1 no dopamine: 1504; Isoprot counter: active

How did CCO[C@H]1OC(C(=O)N2CCOCC2)=C[C@@H](C)[C@@H]1CCCO do in these assays?
hDAT+cocaine: 0.14

What do the screens show for `Cc1ccc(-c2csc3nnc(SCc4csc(C)n4)n23)cc1`?
D1 allo mod: 9.3*; EphB4 antag: -6; hDAT+cocaine: -0.035; D1 mod confirm: 22688*; D1 no dopamine: 1908; Isoprot counter: active

Results for CCc1cc(=O)oc2cc3oc(C)c(C)c3cc12 ?
D1 allo mod: 4.5*; EphB4 antag: -9; hDAT+cocaine: -0.38; D1 mod confirm: 5904; D1 no dopamine: 1888; Isoprot counter: inactive

What do the screens show for `Cc1ccc(CNCCC2=CCCCC2)cc1`?
EphB4 antag: -4; hDAT+cocaine: -0.57

How did C=CCOc1c(CNc2ccc(S(N)(=O)=O)cc2)cccc1OC do in these assays?
EphB4 antag: 0; hDAT+cocaine: 0.023

How did COc1ccccc1-c1nnc(Sc2nc([N+](=O)[O-])nn2C)o1 do in these assays?
EphB4 antag: 4; hDAT+cocaine: 0.57

What do the screens show for `COC(=O)C[C@H]1c2cc(F)ccc2S(=O)(=O)N1Cc1ccccc1`?
hDAT+cocaine: -0.42

Results for CC(=O)OCC1OC(Sc2cccc3cccnc23)C(OC(C)=O)C(OC(C)=O)C1OC(C)=O (stereo unspecified) ?
EphB4 antag: -3; hDAT+cocaine: -0.033
